From PubChem BioAssay (NCI)
About 79,000 compounds went through this panel and 15% of them were active in at least one assay; those are over-represented in the sample as a whole. Unmarked numbers belong to inactive results. The source made the active and inactive calls. Cut-off read from the data, not from the text of the source: active = growth inhibition above about 70%; inactive = the rest.

How the values were obtained:
[1] = NCI Yeast Anticancer Drug Screen. Data for the rad52 strain (AID 147);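 note: 0% = growth of vehicle-treated control cultures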; details: S. cerevisiae rad52 mutant growth inhibition, hits give high values
Summary of the method: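 Growth of repair-deficient yeast cells was compared between compound-treated and vehicle-treated cultures to give percent inhibition.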

[2] = NCI Yeast Anticancer Drug Screen. Data for the wt1 strain (AID 149);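 note: 0% = growth of vehicle-treated wt1 cultures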; details: S. cerevisiae wt1 strain (SPY 50644) growth inhibition, hits give high values
Summary of the method: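 Yeast wt1 strain exposed to compounds; growth inhibition measured relative to vehicle-treated controls.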

[3] = NCI Yeast Anticancer Drug Screen. Data for the rad50EPP+ strain (AID 151);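 note: 0% = growth of vehicle-treated control cultures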; details: S. cerevisiae rad50 mutant strain, hits give high values
Summary of the method: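 Measured: growth inhibition of rad50EPP+ yeast. Reference: vehicle-treated controls. Screen uses strains with defined genetic alterations in DNA damage repair or cell cycle control.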

[4] = NCI Yeast Anticancer Drug Screen. Data for the mgt1 strain (AID 153); details: S. cerevisiae mgt1 mutant growth inhibition, hits give high values
Summary of the method: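 Compounds were applied to mgt1 mutant yeast, and growth was then compared against vehicle-treated control cultures to give percent inhibition.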

[5] = NCI Yeast Anticancer Drug Screen. Data for the rad50 strain (AID 155);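 note: 0% = growth of vehicle-only cultures of the same strain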; details: S. cerevisiae rad50 strain growth inhibition, hits give high values
Summary of the method: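 Yeast carrying a defined DNA repair defect were exposed to test compounds, and growth was compared with vehicle-treated controls to give percent inhibition.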

[6] = NCI Yeast Anticancer Drug Screen. Data for the mec2-1 strain (AID 157); details: S. cerevisiae mec2-1 strain, hits give high values
Summary of the method: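 Compounds were applied to mec2-1 yeast cells. Their growth was then compared with that of vehicle-treated cultures to give growth inhibition.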

[7] = NCI Yeast Anticancer Drug Screen. Data for the rad14 strain (AID 159);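 note: 0% = growth of vehicle-treated control cultures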; details: S. cerevisiae rad14 strain growth inhibition, hits give high values
Summary of the method: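 Yeast cells carrying a defined DNA-repair defect were exposed to compounds, and growth inhibition was calculated relative to vehicle-treated control cultures.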

[8] = NCI Yeast Anticancer Drug Screen. Data for the sgs1 mgt1 strain (AID 161);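 note: 0% = growth of cultures given vehicle only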; details: S. cerevisiae sgs1 mgt1 strain, hits give high values
Summary of the method: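 Compounds are added to genetically altered yeast, and growth is compared with cultures given vehicle alone to give percent inhibition.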

[9] = NCI Yeast Anticancer Drug Screen. Data for the cln2 rad14 strain (AID 165);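 note: 0% = growth equal to vehicle treated cultures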; details: S. cerevisiae cln2 rad14 strain, hits give high values
Summary of the method: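 Strain: cln2 rad14 yeast, altered in cell cycle control and DNA damage repair. Read-out: growth inhibition vs vehicle.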

[10] = NCI Yeast Anticancer Drug Screen. Data for the bub3 strain (AID 167); details: S. cerevisiae bub3 mutant strain, hits give high values
Summary of the method: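 Compounds were applied to a genetically altered yeast strain carrying a cell-cycle control defect. Growth inhibition was scored against vehicle-treated controls.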

[11] = NCI Yeast Anticancer Drug Screen. Data for the wt2 strain (AID 169);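 note: 0% = growth of vehicle-treated yeast cultures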; details: S. cerevisiae wt2 strain growth inhibition, hits give high values
Summary of the method: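 Growth of compound-treated yeast is measured and expressed as inhibition relative to vehicle-only controls.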

[12] = NCI Yeast Anticancer Drug Screen. Data for the mlh1 strain (AID 171);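 note: 0% = growth of vehicle-treated control cultures of the same strain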; details: S. cerevisiae mlh1 strain growth inhibition, hits give high values
Summary of the method: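 Test agents were incubated with yeast bearing a defined DNA damage repair or cell cycle control alteration; values are growth inhibition normalised to vehicle-treated cultures.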

[13] = NCI Yeast Anticancer Drug Screen. Data for the sgs1 strain (AID 173);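 note: 0% = growth of vehicle-only control cultures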; details: S. cerevisiae sgs1 mutant, hits give high values
Summary of the method: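 Strain with an altered DNA repair or cell cycle pathway exposed to compound. Growth then measured. Value = inhibition versus vehicle control.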

[14] = NCI Yeast Anticancer Drug Screen. Data for the mlh1 rad18 strain (AID 175); details: S. cerevisiae mlh1 rad18 strain growth inhibition, hits give high values
Summary of the method: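 A repair-deficient yeast strain is exposed to test compound, and growth is scored relative to vehicle-treated controls.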

[15] = NCI Yeast Anticancer Drug Screen. Data for the rad18 strain (AID 177); details: S. cerevisiae rad18 mutant growth inhibition, hits give high values
Summary of the method: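 DNA-repair-defective yeast; compound treatment; growth inhibition scored against vehicle.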

[16] = NCI Yeast Anticancer Drug Screen. Data for the CLN2oe strain (AID 163);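 note: 0% = growth of vehicle-only control cultures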; details: S. cerevisiae CLN2oe strain, hits give high values
Summary of the method: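 Cells of an engineered yeast line with disturbed cell-cycle regulation are treated with compound. Inhibition of growth is then calculated relative to the vehicle-treated reference.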

[17] = at 5.0 µM (retest, dose inferred, filed as 0.5)
[18] = at 50.0 µM (retest, dose inferred, filed as 5.0)

Compound: CN(C)N=Nc1ccccc1C(=O)NC#N
- growth inhibition ([1]; at 1.2 µM): 8%
- growth inhibition ([1]; at 3.7 µM): 0%
- growth inhibition ([1]; at 11.0 µM): 83% (active)
- growth inhibition ([1]; at 33.0 µM): 98% (active)
- growth inhibition ([1]; at 100.0 µM): 98% (active)
- growth inhibition ([2]; at 1.2 µM): -8%
- growth inhibition ([2]; at 3.7 µM): -2%
- growth inhibition ([2]; at 11.0 µM): 97% (active)
- growth inhibition ([2]; at 33.0 µM): 98% (active)
- growth inhibition ([2]; at 100.0 µM): 99% (active)
- growth inhibition ([3]; at 1.2 µM): 7%
- growth inhibition ([3]; at 3.7 µM): 0%
- growth inhibition ([3]; at 11.0 µM): 13%
- growth inhibition ([3]; at 33.0 µM): 98% (active)
- growth inhibition ([3]; at 100.0 µM): 98% (active)
- growth inhibition ([4]; at 1.2 µM): -1%
- growth inhibition ([4]; at 3.7 µM): 20%
- growth inhibition ([4]; at 11.0 µM): 98% (active)
- growth inhibition ([4]; at 33.0 µM): 99% (active)
- growth inhibition ([4]; at 100.0 µM): 98% (active)
- growth inhibition ([5]; at 1.2 µM): -5%
- growth inhibition ([5]; at 3.7 µM): -14%
- growth inhibition [5, 17]: 18%
- growth inhibition ([5]; at 11.0 µM): 97% (active)
- growth inhibition ([5]; at 33.0 µM): 98% (active)
- growth inhibition [5, 18]: 98% (active)
- growth inhibition ([5]; at 50.0 µM): 90% (active)
- growth inhibition ([5]; at 100.0 µM): 94% (active)
- growth inhibition ([6]; at 1.2 µM): -12%
- growth inhibition ([6]; at 3.7 µM): 0%
- growth inhibition [6, 17]: 8%
- growth inhibition ([6]; at 11.0 µM): 97% (active)
- growth inhibition ([6]; at 33.0 µM): 99% (active)
- growth inhibition [6, 18]: 99% (active)
- growth inhibition ([6]; at 50.0 µM): 91.5% (active)
- growth inhibition ([6]; at 100.0 µM): 95% (active)
- growth inhibition ([7]; at 1.2 µM): -17%
- growth inhibition ([7]; at 3.7 µM): -14%
- growth inhibition ([7]; at 11.0 µM): 75% (active)
- growth inhibition ([7]; at 33.0 µM): 98% (active)
- growth inhibition ([7]; at 100.0 µM): 96% (active)
- growth inhibition [8, 17]: 36%
- growth inhibition [8, 18]: 53%
- growth inhibition ([8]; at 50.0 µM): 91.5% (active)
- growth inhibition [9, 17]: 35%
- growth inhibition [9, 18]: 67%
- growth inhibition ([9]; at 50.0 µM): 89.8% (active)
- growth inhibition ([10]; at 1.2 µM): 13%
- growth inhibition ([10]; at 3.7 µM): 10%
- growth inhibition [10, 17]: 39%
- growth inhibition ([10]; at 11.0 µM): 98% (active)
- growth inhibition ([10]; at 33.0 µM): 99% (active)
- growth inhibition [10, 18]: 77% (active)
- growth inhibition ([10]; at 50.0 µM): 90.2% (active)
- growth inhibition ([10]; at 100.0 µM): 99% (active)
- growth inhibition ([11]; at 1.2 µM): -8%
- growth inhibition ([11]; at 3.7 µM): -1%
- growth inhibition ([11]; at 11.0 µM): 98% (active)
- growth inhibition ([11]; at 33.0 µM): 99% (active)
- growth inhibition ([11]; at 100.0 µM): 99% (active)
- growth inhibition ([12]; at 1.2 µM): 1%
- growth inhibition ([12]; at 3.7 µM): 4%
- growth inhibition ([12]; at 11.0 µM): 93% (active)
- growth inhibition ([12]; at 33.0 µM): 99% (active)
- growth inhibition ([12]; at 100.0 µM): 98% (active)
- growth inhibition ([13]; at 1.2 µM): -6%
- growth inhibition ([13]; at 3.7 µM): -24%
- growth inhibition ([13]; at 11.0 µM): 98% (active)
- growth inhibition ([13]; at 33.0 µM): 98% (active)
- growth inhibition ([13]; at 100.0 µM): 99% (active)
- growth inhibition [14, 17]: 5%
- growth inhibition [14, 18]: 98% (active)
- growth inhibition ([14]; at 50.0 µM): 89.4% (active)
- growth inhibition ([15]; at 1.2 µM): 12%
- growth inhibition ([15]; at 3.7 µM): 5%
- growth inhibition ([15]; at 11.0 µM): 97% (active)
- growth inhibition ([15]; at 33.0 µM): 99% (active)
- growth inhibition ([15]; at 100.0 µM): 95% (active)

Compound: C[C](C)(C)[Ge]([O][Ge]([c]1ccccc1)[c]1ccccc1)([O][Ge]([c]1ccccc1)[c]1ccccc1)[C](C)(C)C
- growth inhibition ([1]; at 1.2 µM): 1%
- growth inhibition ([1]; at 3.7 µM): 15%
- growth inhibition ([1]; at 11.0 µM): 53%
- growth inhibition ([1]; at 33.0 µM): 74% (active)
- growth inhibition ([1]; at 100.0 µM): 78% (active)
- growth inhibition ([2]; at 1.2 µM): -3%
- growth inhibition ([2]; at 3.7 µM): 5%
- growth inhibition ([2]; at 11.0 µM): 42%
- growth inhibition ([2]; at 33.0 µM): 68%
- growth inhibition ([2]; at 100.0 µM): 75% (active)
- growth inhibition ([3]; at 1.2 µM): 0%
- growth inhibition ([3]; at 3.7 µM): 5%
- growth inhibition ([3]; at 11.0 µM): 5%
- growth inhibition ([3]; at 33.0 µM): 1%
- growth inhibition ([3]; at 100.0 µM): -3%
- growth inhibition ([4]; at 1.2 µM): -2%
- growth inhibition ([4]; at 3.7 µM): 3%
- growth inhibition ([4]; at 11.0 µM): 44%
- growth inhibition ([4]; at 33.0 µM): 67%
- growth inhibition ([4]; at 100.0 µM): 62%
- growth inhibition ([5]; at 1.2 µM): -1%
- growth inhibition ([5]; at 3.7 µM): 6%
- growth inhibition [5, 17]: 12%
- growth inhibition ([5]; at 11.0 µM): 42%
- growth inhibition ([5]; at 33.0 µM): 63%
- growth inhibition [5, 18]: 63%
- growth inhibition ([5]; at 50.0 µM): 71.9% (active)
- growth inhibition ([5]; at 100.0 µM): 71% (active)
- growth inhibition ([6]; at 1.2 µM): 4%
- growth inhibition ([6]; at 3.7 µM): 21%
- growth inhibition [6, 17]: 29%
- growth inhibition ([6]; at 11.0 µM): 60%
- growth inhibition ([6]; at 33.0 µM): 80% (active)
- growth inhibition [6, 18]: 75% (active)
- growth inhibition ([6]; at 50.0 µM): 65.8%
- growth inhibition ([6]; at 100.0 µM): 79% (active)
- growth inhibition ([7]; at 1.2 µM): -4%
- growth inhibition ([7]; at 3.7 µM): 1%
- growth inhibition ([7]; at 11.0 µM): 23%
- growth inhibition ([7]; at 33.0 µM): 46%
- growth inhibition ([7]; at 100.0 µM): 57%
- growth inhibition [8, 17]: 19%
- growth inhibition [8, 18]: 80% (active)
- growth inhibition ([8]; at 50.0 µM): 61.6%
- growth inhibition ([16]; at 1.2 µM): 4%
- growth inhibition ([16]; at 3.7 µM): 18%
- growth inhibition ([16]; at 11.0 µM): 55%
- growth inhibition ([16]; at 33.0 µM): 74% (active)
- growth inhibition ([16]; at 100.0 µM): 81% (active)
- growth inhibition ([10]; at 1.2 µM): -4%
- growth inhibition ([10]; at 3.7 µM): 4%
- growth inhibition [10, 17]: 9%
- growth inhibition ([10]; at 11.0 µM): 53%
- growth inhibition ([10]; at 33.0 µM): 77% (active)
- growth inhibition [10, 18]: 79% (active)
- growth inhibition ([10]; at 50.0 µM): 76.7% (active)
- growth inhibition ([10]; at 100.0 µM): 79% (active)
- growth inhibition ([11]; at 1.2 µM): -1%
- growth inhibition ([11]; at 3.7 µM): 10%
- growth inhibition ([11]; at 11.0 µM): 46%
- growth inhibition ([11]; at 33.0 µM): 64%
- growth inhibition ([11]; at 100.0 µM): 64%
- growth inhibition ([12]; at 1.2 µM): 0%
- growth inhibition ([12]; at 3.7 µM): 9%
- growth inhibition ([12]; at 11.0 µM): 49%
- growth inhibition ([12]; at 33.0 µM): 66%
- growth inhibition ([12]; at 100.0 µM): 68%
- growth inhibition ([13]; at 1.2 µM): 8%
- growth inhibition ([13]; at 3.7 µM): 27%
- growth inhibition ([13]; at 11.0 µM): 71% (active)
- growth inhibition ([13]; at 33.0 µM): 78% (active)
- growth inhibition ([13]; at 100.0 µM): 76% (active)
- growth inhibition [14, 17]: 48%
- growth inhibition [14, 18]: 90% (active)
- growth inhibition ([14]; at 50.0 µM): 75.9% (active)
- growth inhibition ([15]; at 1.2 µM): 4%
- growth inhibition ([15]; at 3.7 µM): 20%
- growth inhibition ([15]; at 11.0 µM): 56%
- growth inhibition ([15]; at 33.0 µM): 73% (active)
- growth inhibition ([15]; at 100.0 µM): 74% (active)
